# Data published in PubChem BioAssay (EPA / NIEHS).
# Records with an inconclusive call do not appear. Active and inactive are the calls of the source. The calls were made as follows, unless noted: active = hit-call score of the fitted dose curve at least 0.9, where 1 is the maximum; inactive = score below 0.9.
# How the values were obtained:
# [1] = read-out: Vascular cell adhesion molecule 1 (VCAM1), VCAM1 (gene 7412); assay: BSK_LPS_VCAM1: BioMAP Diversity Plus: LPS Assay for Vascular cell adhesion molecule 1 (VCAM1) Biomarker Activity (AID 2283086); conditions: primary human HUVEC with PBMC; actives raise or lower the signal
# In short: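 Measured by ELISA: VCAM-1 in LPS-activated HUVEC/PBMC co-cultures 24 h after treatment. Values reflect bidirectional fitting with DMSO as baseline.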
# CD40, CD40 (gene 958) = assay: BSK_SAg_CD40: BioMAP Diversity Plus: SAg Assay for CD40 Biomarker Activity (AID 2283088); conditions: primary human HUVEC with PBMC; actives raise or lower the signal
# In short: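 Endpoint derived by fitting increases or decreases versus DMSO controls. CD40 is detected by fluorescence ELISA in a human vascular co-culture of endothelium and PBMC at 24 h.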
# CD69, CD69 (gene 969) = assay: BSK_SAg_CD69: BioMAP Diversity Plus: SAg Assay for CD69 Biomarker Activity (AID 2283089); conditions: primary human HUVEC with PBMC; actives raise or lower the signal;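 as to AC50: cell surface CD69 protein quantified by ELISA with fluorescence detection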
# In short: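 ELISA, fluorescence read-out: CD69 on human umbilical vein endothelial cell + PBMC co-culture, 24 h post-dosing. Gain or loss of signal fitted bidirectionally against DMSO baseline.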
# [2] = read-out: E-selectin (Homo sapiens) (UniProt P16581); assay: BSK_SAg_Eselectin: BioMAP Diversity Plus: SAg Assay for Eselectin Biomarker Activity (AID 2283091); conditions: primary human HUVEC with PBMC; actives raise or lower the signal
# In short: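 Endpoint values derive from bidirectional fitting relative to DMSO, using ELISA-measured E-selectin in a human vascular co-culture (umbilical vein endothelium plus PBMC) sampled 24 h after dosing.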
# [3] = read-out: Monokine induced gamma interferon (MIG), CXCL9 (gene 4283); assay: BSK_SAg_MIG: BioMAP Diversity Plus: SAg Assay for Monokine induced gamma interferon (MIG) Biomarker Activity (AID 2283092); conditions: primary human HUVEC with PBMC; actives raise or lower the signal
# In short: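 ELISA readout of MIG/CXCL9; primary human umbilical vein endothelial cells co-cultured with peripheral blood mononuclear cells; 24 h post-dose; gain/loss fit vs DMSO baseline.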
# [4] = BSK_SAg_PBMCCytotoxicity: PBMC Cytotoxicity Assessment in the BioMAP Diversity Plus: SAg Assay (AID 2283093); conditions: primary human HUVEC with PBMC;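 also: fitted both ways against DMSO so a hit may be loss or gain of signal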;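 as to AC50: PBMC superantigen activated with SEB plus TSST-1 one hour after compound addition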
# In short: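 PBMC viability by Alamar Blue reduction, fluorescence read at 546/580 nm after 6 h dye exposure. Cells were dosed 1 h before SEB plus TSST-1 activation (20 ng/mL final each), then held 90 h; endothelial/PBMC human co-culture.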
# [5] = read-out: Interleukin-8 (IL8), CXCL8 (gene 3576); assay: BSK_SAg_IL8: BioMAP Diversity Plus: SAg Assay for Interleukin-8 (IL8) Biomarker Activity (AID 2283094); conditions: primary human HUVEC with PBMC; actives raise or lower the signal
# In short: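 Primary human endothelial cells with PBMC, exposed 24 h; IL-8 determined by ELISA, analysed bidirectionally relative to DMSO.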
# [6] = BSK_SAg_Proliferation: Cell Proliferation Assessment in the BioMAP Diversity Plus: SAg Assay (AID 2283095); conditions: primary human HUVEC with PBMC;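 also: relative cell number as total protein by SRB absorbance in sub-confluent culture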
# In short: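 A human primary co-culture of umbilical vein endothelium and blood mononuclear cells receives compound; relative cell number is quantified at 96 h by SRB staining and 560 nm absorbance, with DMSO-referenced bidirectional curve fitting.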
# [7] = BSK_SAg_SRB: Viability Assessment in the BioMAP Diversity Plus: SAg Assay (AID 2283096); conditions: primary human HUVEC with PBMC;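 also: cells read one day after compound addition; hits may be either gain or loss of signal compared with DMSO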
# In short: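 Compounds were added to a human vascular co-culture of umbilical vein endothelium and PBMC. After 24 h, parallel cultures were fixed with 10% TCA, stained with 0.1% sulforhodamine B and read at 560 nm. Gain or loss of signal was fitted relative to DMSO.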
# [8] = biological target: human CYP1A1, CYP1A1 (gene 1543) (UniProt P04798); assay: NVS_ADME_hCYP1A1: NovaScreen (NVS) CYP450-related Enzyme Activity (ADME) Assay for human CYP1A1 (AID 2283100; active = hit-call score of the fitted dose curve at least 0.9, where 1 is the maximum)
# Chain of human CYP1A1, CYP1A1 (gene 1543) (P04798 whole entry, looked up): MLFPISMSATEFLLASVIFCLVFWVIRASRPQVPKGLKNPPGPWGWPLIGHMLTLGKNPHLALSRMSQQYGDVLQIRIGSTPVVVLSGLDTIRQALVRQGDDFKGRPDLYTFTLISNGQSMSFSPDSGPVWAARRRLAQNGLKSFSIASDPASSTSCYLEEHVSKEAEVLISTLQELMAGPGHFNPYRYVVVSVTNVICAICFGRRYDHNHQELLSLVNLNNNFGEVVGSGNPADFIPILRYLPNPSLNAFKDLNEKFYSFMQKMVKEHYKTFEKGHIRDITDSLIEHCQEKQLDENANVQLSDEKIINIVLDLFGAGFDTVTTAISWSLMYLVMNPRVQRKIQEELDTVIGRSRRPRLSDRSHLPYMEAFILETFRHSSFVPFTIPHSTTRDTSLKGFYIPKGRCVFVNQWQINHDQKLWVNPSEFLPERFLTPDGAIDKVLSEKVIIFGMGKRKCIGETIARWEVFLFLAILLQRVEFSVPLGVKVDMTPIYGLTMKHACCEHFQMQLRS
# In short: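 Inhibition of recombinant CYP1A1 turnover was assessed fluorometrically in a biochemical format 1 h after compound exposure. Testing began at 10 uM in duplicate and progressed to concentration series reaching 20 uM, with on-plate positive and negative controls.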
# [9] = biological target: Cytochrome P450 3A4 (Homo sapiens) (UniProt P08684); assay: NVS_ADME_hCYP3A4: NovaScreen (NVS) CYP450-related Enzyme Activity (ADME) Assay for human CYP3A4 (AID 2283110; active = hit-call score of the fitted dose curve at least 0.9, where 1 is the maximum)
# Chain of Cytochrome P450 3A4 (Homo sapiens) (P08684 whole entry, looked up): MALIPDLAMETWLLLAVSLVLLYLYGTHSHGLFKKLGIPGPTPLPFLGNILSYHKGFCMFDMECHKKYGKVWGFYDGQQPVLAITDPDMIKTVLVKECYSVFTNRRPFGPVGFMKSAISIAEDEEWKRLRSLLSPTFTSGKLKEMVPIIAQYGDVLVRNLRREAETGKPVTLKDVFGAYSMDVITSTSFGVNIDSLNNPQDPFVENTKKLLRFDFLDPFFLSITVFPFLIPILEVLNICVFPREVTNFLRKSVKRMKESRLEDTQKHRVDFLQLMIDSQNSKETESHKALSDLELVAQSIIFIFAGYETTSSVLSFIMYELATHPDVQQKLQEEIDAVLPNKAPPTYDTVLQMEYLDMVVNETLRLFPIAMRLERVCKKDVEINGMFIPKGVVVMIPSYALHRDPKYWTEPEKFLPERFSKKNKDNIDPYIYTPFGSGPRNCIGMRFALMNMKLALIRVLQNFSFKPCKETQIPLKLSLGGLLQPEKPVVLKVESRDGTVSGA
# In short: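 Recombinant CYP3A4 from insect cells, fluorescence enzyme read-out, 0.33 h after chemical addition. Acetonitrile = negative control/baseline. Primary HTS: 10 uM in duplicate; actives re-tested in concentration series.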
# [10] = biological target: Cytochrome P450 2C19 (Homo sapiens) (UniProt P33261); assay: NVS_ADME_hCYP2C19: NovaScreen (NVS) CYP450-related Enzyme Activity (ADME) Assay for human CYP2C19 (AID 2283113; active = hit-call score of the fitted dose curve at least 0.9, where 1 is the maximum;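 as to AC50: potency for inhibition seen as loss of fluorescent signal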)
# In short: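 Biochemical CYP2C19 inhibition screen: insect-cell recombinant protein plus fluorescent substrate, 1 h, fluorescence intensity. Acetonitrile defined baseline activity. Single 10 uM concentration in duplicate, with concentration-response follow-up for actives.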
# [11] = read-out: Monocyte Chemoattractant Protein-1 (MCP1), CCL2 (gene 6347); assay: BSK_SAg_MCP1: BioMAP Diversity Plus: SAg Assay for Monocyte Chemoattractant Protein-1 (MCP1) Biomarker Activity (AID 2283090); conditions: primary human HUVEC with PBMC; actives raise or lower the signal
# In short: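 Values derive from bidirectional fitting of ELISA-measured MCP1 against DMSO controls. Readings were taken 24 h after dosing human vascular endothelial cells co-cultured with peripheral blood mononuclear cells under superantigen stimulation.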
# [12] = biological target: human CYP2B6, CYP2B6 (gene 1555) (UniProt P20813); assay: NVS_ADME_hCYP2B6: NovaScreen (NVS) CYP450-related Enzyme Activity (ADME) Assay for human CYP2B6 (AID 2283101; active = hit-call score of the fitted dose curve at least 0.9, where 1 is the maximum)
# Chain of human CYP2B6, CYP2B6 (gene 1555) (P20813 whole entry, looked up): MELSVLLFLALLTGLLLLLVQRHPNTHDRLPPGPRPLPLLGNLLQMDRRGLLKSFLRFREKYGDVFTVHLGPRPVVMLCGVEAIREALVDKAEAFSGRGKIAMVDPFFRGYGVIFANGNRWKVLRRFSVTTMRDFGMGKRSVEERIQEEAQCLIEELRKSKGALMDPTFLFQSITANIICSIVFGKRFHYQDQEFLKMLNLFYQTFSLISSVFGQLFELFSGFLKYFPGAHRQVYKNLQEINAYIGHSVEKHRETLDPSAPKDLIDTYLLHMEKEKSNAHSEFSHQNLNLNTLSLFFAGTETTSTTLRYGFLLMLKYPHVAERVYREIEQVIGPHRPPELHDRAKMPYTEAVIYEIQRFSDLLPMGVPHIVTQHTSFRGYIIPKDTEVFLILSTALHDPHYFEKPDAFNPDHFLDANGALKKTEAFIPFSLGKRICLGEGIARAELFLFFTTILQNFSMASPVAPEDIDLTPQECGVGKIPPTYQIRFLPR
# In short: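 Fluorescence-based enzyme activity of recombinant human CYP2B6, measured 1 h post-dose against acetonitrile vehicle baseline. Screened at a single concentration of 10 uM in duplicate before concentration-response follow-up.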
# [13] = biological target: human CYP2D6, CYP2D6 (gene 1565) (UniProt P10635); assay: NVS_ADME_hCYP2D6: NovaScreen (NVS) CYP450-related Enzyme Activity (ADME) Assay for human CYP2D6 (AID 2283107; active = hit-call score of the fitted dose curve at least 0.9, where 1 is the maximum)
# Chain of human CYP2D6, CYP2D6 (gene 1565) (P10635 whole entry, looked up): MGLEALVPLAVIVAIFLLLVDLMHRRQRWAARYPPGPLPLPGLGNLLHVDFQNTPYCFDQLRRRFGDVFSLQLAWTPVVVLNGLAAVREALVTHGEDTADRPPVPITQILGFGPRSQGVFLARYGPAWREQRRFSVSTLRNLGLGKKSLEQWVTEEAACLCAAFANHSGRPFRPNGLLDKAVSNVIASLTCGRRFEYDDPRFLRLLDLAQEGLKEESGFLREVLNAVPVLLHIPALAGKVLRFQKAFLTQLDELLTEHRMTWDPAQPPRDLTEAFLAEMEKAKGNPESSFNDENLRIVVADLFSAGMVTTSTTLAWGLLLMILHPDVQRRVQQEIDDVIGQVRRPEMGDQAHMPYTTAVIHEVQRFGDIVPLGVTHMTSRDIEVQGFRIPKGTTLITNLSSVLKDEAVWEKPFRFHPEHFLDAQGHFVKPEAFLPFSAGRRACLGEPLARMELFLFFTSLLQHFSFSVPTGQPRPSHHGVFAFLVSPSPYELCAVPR
# In short: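 Biochemical fluorescence assay, insect-cell-derived enzyme. Read at 1 h; inhibition taken from loss of signal against acetonitrile. Screened at 10 uM in duplicate, with concentration series for actives.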
# [14] = biological target: human Acetylcholinesterase (AChE), ACHE (gene 43) (UniProt P22303); assay: NVS_ENZ_hAChE: NovaScreen (NVS) Enzymatic Assay for human Acetylcholinesterase (AChE) (AID 2283129; active = hit-call score of the fitted dose curve at least 0.9, where 1 is the maximum)
# Chain of human Acetylcholinesterase (AChE), ACHE (gene 43) (P22303 whole entry, looked up): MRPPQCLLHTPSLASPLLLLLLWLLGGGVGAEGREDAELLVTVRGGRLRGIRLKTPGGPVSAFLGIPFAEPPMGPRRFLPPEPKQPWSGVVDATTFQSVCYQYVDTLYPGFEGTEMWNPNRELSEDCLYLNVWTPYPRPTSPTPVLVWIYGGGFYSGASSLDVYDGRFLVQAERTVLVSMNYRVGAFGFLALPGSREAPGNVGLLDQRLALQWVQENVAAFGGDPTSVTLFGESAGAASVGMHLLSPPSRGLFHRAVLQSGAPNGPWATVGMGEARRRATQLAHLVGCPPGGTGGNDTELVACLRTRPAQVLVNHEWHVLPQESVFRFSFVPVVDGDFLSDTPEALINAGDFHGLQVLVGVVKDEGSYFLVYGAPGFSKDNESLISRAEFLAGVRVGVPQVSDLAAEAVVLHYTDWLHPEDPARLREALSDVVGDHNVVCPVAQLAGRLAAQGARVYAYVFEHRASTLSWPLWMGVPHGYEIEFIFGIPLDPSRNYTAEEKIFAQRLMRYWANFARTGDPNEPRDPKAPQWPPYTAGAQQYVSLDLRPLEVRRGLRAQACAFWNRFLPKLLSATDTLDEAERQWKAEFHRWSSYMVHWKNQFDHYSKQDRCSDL
# In short: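 Actives from a duplicate single-point screen (25 uM) were followed up in concentration series. Enzyme activity read by absorbance (colorimetric) 0.33 hour after dosing, cell-free, normalized to DMSO, with loss of signal scored.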
# [15] = biological target: human CYP2C9, CYP2C9 (gene 1559) (UniProt P11712); assay: NVS_ADME_hCYP2C9: NovaScreen (NVS) CYP450-related Enzyme Activity (ADME) Assay for human CYP2C9 (AID 2283108; active = hit-call score of the fitted dose curve at least 0.9, where 1 is the maximum)
# Chain of human CYP2C9, CYP2C9 (gene 1559) (P11712 whole entry, looked up): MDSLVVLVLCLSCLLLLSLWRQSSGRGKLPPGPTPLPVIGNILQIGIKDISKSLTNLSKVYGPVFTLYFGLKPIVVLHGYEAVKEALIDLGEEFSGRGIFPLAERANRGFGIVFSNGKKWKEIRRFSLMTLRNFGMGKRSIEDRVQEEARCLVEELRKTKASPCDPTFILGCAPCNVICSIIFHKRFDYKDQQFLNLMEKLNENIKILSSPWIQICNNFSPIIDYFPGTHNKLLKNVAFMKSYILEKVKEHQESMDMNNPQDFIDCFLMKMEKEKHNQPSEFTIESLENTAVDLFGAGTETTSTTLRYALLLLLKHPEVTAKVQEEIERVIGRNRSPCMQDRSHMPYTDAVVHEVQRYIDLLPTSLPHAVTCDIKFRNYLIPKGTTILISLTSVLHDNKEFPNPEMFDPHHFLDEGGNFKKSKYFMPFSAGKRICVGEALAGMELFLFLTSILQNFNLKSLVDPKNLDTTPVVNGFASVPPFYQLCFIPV
# In short: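 Recombinant human CYP2C9 expressed in SF9 cells, fluorogenic substrate, fluorescence read 0.75 h after dosing. Chemicals first run in duplicate at 10 uM, with actives followed in concentration series; loss of signal versus acetonitrile baseline.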
# Chain of E-selectin (Homo sapiens) (P16581 whole entry, looked up): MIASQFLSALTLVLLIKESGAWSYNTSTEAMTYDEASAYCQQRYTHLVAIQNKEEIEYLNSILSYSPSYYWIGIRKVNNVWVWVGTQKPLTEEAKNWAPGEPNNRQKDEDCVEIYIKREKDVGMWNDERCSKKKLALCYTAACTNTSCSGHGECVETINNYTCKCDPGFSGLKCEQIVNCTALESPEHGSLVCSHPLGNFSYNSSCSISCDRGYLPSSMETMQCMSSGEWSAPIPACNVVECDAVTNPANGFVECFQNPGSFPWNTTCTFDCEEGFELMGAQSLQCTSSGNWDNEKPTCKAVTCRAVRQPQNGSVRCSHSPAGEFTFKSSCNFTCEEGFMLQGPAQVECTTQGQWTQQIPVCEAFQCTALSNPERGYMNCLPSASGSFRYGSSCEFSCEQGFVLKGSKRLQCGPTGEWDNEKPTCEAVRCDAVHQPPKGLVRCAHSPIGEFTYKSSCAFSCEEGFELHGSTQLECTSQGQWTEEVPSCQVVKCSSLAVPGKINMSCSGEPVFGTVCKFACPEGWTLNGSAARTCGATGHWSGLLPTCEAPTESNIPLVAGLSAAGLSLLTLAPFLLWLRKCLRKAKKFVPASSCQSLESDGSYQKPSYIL
structure (smiles),measurement,setting,value
O=C(Nc1ccccc1)c1ccccc1I,outcome,[1],inactive
same,outcome,"CD40, CD40 (gene 958)",inactive
same,outcome,"CD69, CD69 (gene 969)",inactive
same,outcome,[2],inactive
same,outcome,[3],inactive
same,outcome,[4],inactive
same,outcome,[5],inactive
same,outcome,[6],inactive
same,outcome,[7],inactive
same,outcome,[8],inactive
same,outcome,[9],inactive
same,AC50,[10],4.95 µM (active)
Nc1ccc(Oc2ccc(N)cc2)cc1,outcome,[1],inactive
same,outcome,"CD40, CD40 (gene 958)",inactive
same,outcome,"CD69, CD69 (gene 969)",inactive
same,outcome,[11],inactive
same,outcome,[2],inactive
same,outcome,[3],inactive
same,outcome,[4],inactive
same,outcome,[5],inactive
same,outcome,[6],inactive
same,outcome,[7],inactive
same,outcome,[8],inactive
same,AC50,[12],2.57 µM (active)
same,outcome,[13],inactive
same,AC50,[9],7.04 µM (active)
same,outcome,[10],inactive
Cc1cccc(N)c1N,AC50,[1],14.3 µM (active)
same,outcome,"CD40, CD40 (gene 958)",inactive
same,outcome,"CD69, CD69 (gene 969)",inactive
same,outcome,[2],inactive
same,outcome,[3],inactive
same,outcome,[4],inactive
same,outcome,[5],inactive
same,outcome,[6],inactive
same,outcome,[7],inactive
CNC(=O)Oc1cccc2c1OC(C)(C)C2,outcome,[1],inactive
same,outcome,"CD40, CD40 (gene 958)",inactive
same,outcome,"CD69, CD69 (gene 969)",inactive
same,outcome,[11],inactive
same,outcome,[2],inactive
same,outcome,[3],inactive
same,outcome,[4],inactive
same,outcome,[5],inactive
same,outcome,[6],inactive
same,outcome,[7],inactive
same,AC50,[14],0.497 µM (active)
CC(C)N(Cc1ccccc1)C(=O)C(C)(C)C,outcome,[1],inactive
same,outcome,"CD40, CD40 (gene 958)",inactive
same,outcome,"CD69, CD69 (gene 969)",inactive
same,outcome,[2],inactive
same,outcome,[3],inactive
same,outcome,[4],inactive
same,outcome,[5],inactive
same,outcome,[6],inactive
same,outcome,[7],inactive
O=[N+]([O-])c1ccc(Oc2ccc(Cl)cc2Cl)cc1,outcome,[1],inactive
same,AC50,"CD40, CD40 (gene 958)",20 µM (active)
same,outcome,"CD69, CD69 (gene 969)",inactive
same,AC50,[2],27.4 µM (active)
same,outcome,[3],inactive
same,outcome,[4],inactive
same,AC50,[5],33.9 µM (active)
same,AC50,[6],32 µM (active)
same,outcome,[7],inactive
ClCCOCCCl,outcome,[1],inactive
same,outcome,"CD40, CD40 (gene 958)",inactive
same,outcome,"CD69, CD69 (gene 969)",inactive
same,outcome,[11],inactive
same,outcome,[2],inactive
same,outcome,[3],inactive
same,outcome,[4],inactive
same,outcome,[5],inactive
same,outcome,[6],inactive
same,outcome,[7],inactive
same,AC50,[15],15 µM (active)
Brc1ccc(Oc2ccccc2)cc1,outcome,[1],inactive
same,outcome,"CD40, CD40 (gene 958)",inactive
same,outcome,"CD69, CD69 (gene 969)",inactive
same,outcome,[2],inactive
same,outcome,[3],inactive
same,outcome,[4],inactive
same,outcome,[5],inactive
same,outcome,[6],inactive
same,outcome,[7],inactive
N#CC(Br)Br,outcome,[1],inactive
same,outcome,"CD40, CD40 (gene 958)",inactive
same,outcome,"CD69, CD69 (gene 969)",inactive
same,outcome,[2],inactive
same,outcome,[3],inactive
same,outcome,[4],inactive
same,outcome,[5],inactive
same,outcome,[6],inactive
same,outcome,[7],inactive
Clc1ccc(C(c2ccc(Cl)cc2)C(Cl)Cl)cc1,AC50,[1],30.5 µM (active)
same,AC50,"CD40, CD40 (gene 958)",26.2 µM (active)
same,AC50,"CD69, CD69 (gene 969)",29.9 µM (active)
same,AC50,[2],28.9 µM (active)
same,AC50,[3],35.6 µM (active)
same,AC50,[4],14.3 µM (active)
same,AC50,[5],29 µM (active)
same,AC50,[6],11.4 µM (active)
same,AC50,[7],29.5 µM (active)
same,AC50,[10],4.79 µM (active)
CO[C@@H]1[C@H](OC(=O)NC(=O)CCl)CC[C@]2(CO2)[C@H]1[C@@]1(C)O[C@@H]1CC=C(C)C,AC50,[1],7.31 µM (active)
same,AC50,"CD40, CD40 (gene 958)",7.52 µM (active)
same,outcome,"CD69, CD69 (gene 969)",inactive
same,outcome,[11],inactive
same,AC50,[2],3.89 µM (active)
same,outcome,[3],inactive
same,outcome,[4],inactive
same,AC50,[5],2.58 µM (active)
same,AC50,[6],2.45 µM (active)
same,outcome,[7],inactive
same,AC50,[9],2.38 µM (active)
same,AC50,[10],2.21 µM (active)
O=C1CCCO1,outcome,[1],inactive
same,outcome,"CD40, CD40 (gene 958)",inactive
same,outcome,"CD69, CD69 (gene 969)",inactive
same,outcome,[2],inactive
same,outcome,[3],inactive
same,outcome,[4],inactive
same,outcome,[5],inactive
same,outcome,[6],inactive
same,outcome,[7],inactive
COc1cc(C=O)cc2c1[C@H](COC(N)=O)[C@]1(OC(C)=O)ON2C[C@H]2[C@@H]1N2C(C)=O,AC50,[1],16.7 µM (active)
same,AC50,"CD40, CD40 (gene 958)",18.2 µM (active)
same,AC50,"CD69, CD69 (gene 969)",13.2 µM (active)
same,AC50,[2],21.4 µM (active)
same,AC50,[3],28.7 µM (active)
same,AC50,[4],4.25 µM (active)
same,AC50,[5],8.56 µM (active)
same,AC50,[6],0.402 µM (active)
same,AC50,[7],4.34 µM (active)
